This is an account of results in PubChem BioAssay (NCI).

SMILES strings stand for the structures. Compounds without any hit were thinned out: in the full panel of roughly 79,000, 15% have a hit. A number with no mark means an inactive call. Activity calls are given as the source filed them. Rule as the data show it: active = growth inhibition above about 70%; inactive = the rest.

A short description of the assay: NCI Yeast Anticancer Drug Screen. Data for the rad52 strain (AID 147).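 Also: 0% = growth of vehicle-treated control cultures.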 The following applies: S. cerevisiae rad52 mutant growth inhibition, hits give high values. The procedure: Growth inhibition of yeast strains with defined genetic alterations is measured as a screen for potential anti-cancer activity. Selected strains with alterations in DNA damage repair or cell cycle control were exposed to compounds and growth inhibition was measured relative to vehicle treated controls. The strain used in this assay is rad52

`CCCCCCCCCCC1CCC(=O)O1` (stereo not given): the growth inhibition is, setting by setting: (at 1.2 µM) -2%; (at 3.7 µM) -2%; (at 11.0 µM) -1%; (at 33.0 µM) 4%; (at 100.0 µM) 99% (active).

In the case of `CC(=O)Nc1ccc(/C=C(\C#N)c2ccc(C)cc2)cc1`, the growth inhibition (at 1.2 µM) is -10%; the growth inhibition (at 3.7 µM) is 0%; the growth inhibition (at 11.0 µM) is -5%; the growth inhibition (at 33.0 µM) is -2%; the growth inhibition (at 100.0 µM) is 1%.

Regarding `CCCCCCCCC/C=C/C=C/C(=O)NCC(=O)NC1C(O)C(O)C(Nc2ncnc3nc[nH]c23)OC1C(O)CO` (stereo not given), the growth inhibition is, setting by setting: (at 1.2 µM) -19%; (at 3.7 µM) 11%; (at 11.0 µM) 10%; (at 33.0 µM) 69%; (at 100.0 µM) 67%.

As to `O=[N+]([O-])c1cccc([N+](=O)[O-])c1S(=O)(=O)c1ccccc1`, the growth inhibition was 87% (active) (at 1.2 µM); 93% (active) (at 3.7 µM); 97% (active) (at 11.0 µM); 98% (active) (at 33.0 µM); 97% (active) (at 100.0 µM).

For `CN1c2ccc(Cl)cc2C(=O)NC1c1ccc([N+](=O)[O-])s1` (stereo not given), the growth inhibition was 27% (at 1.2 µM); 30% (at 3.7 µM); 65% (at 11.0 µM); 97% (active) (at 33.0 µM); 97% (active) (at 100.0 µM).

`CCCCCCCC1(N=[N+]=[N-])C(=O)c2ccccc2N(C)C1=O` (stereo not given): the growth inhibition runs as follows: (at 1.2 µM) 2%; (at 3.7 µM) 18%; (at 11.0 µM) 18%; (at 33.0 µM) 68%; (at 100.0 µM) 75% (active).

Regarding `CC(=O)Oc1cc(-c2cc(OC(C)=O)c(OC(C)=O)c3ccccc23)c2ccccc2c1OC(C)=O`, the growth inhibition (at 1.2 µM) was 3%; the growth inhibition (at 3.7 µM) is 4%; the growth inhibition (at 11.0 µM) is 7%; the growth inhibition (at 33.0 µM) is 13%; the growth inhibition (at 100.0 µM) was 79% (active).

As for `CCC/C(Cl)=N\OC(=O)Nc1cccc(C(F)(F)F)c1`, the growth inhibition (at 1.2 µM) was 9%; the growth inhibition (at 3.7 µM) is 10%; the growth inhibition (at 11.0 µM) is 10%; the growth inhibition (at 33.0 µM) was 19%; the growth inhibition (at 100.0 µM) was 21%.
